Assay results reported in PubChem BioAssay AID602295 (Broad Institute, 2012).
Activity calls are given as the source filed them.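 How the source made its calls: active means every separate test run called active, meaning the signal drops and a potency is fitted within twice the top valid dose; inconclusive means runs disagree, poor fit, or flat partial inhibition; inactive means all runs inactive, flat, opposite direction or too weak.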

Each molecule was assayed against Mitogen-activated protein kinase 3 (Homo sapiens) (UniProt P27361) (assay: inhibition of MAPK3 kinase activity – biochemical, ADP-Glo luminescence, cherry pick, set 2, selectivity assay for Dyrk1A inhibitor NFAT project, dose response (AID 602295)). Conditions: ERK1 kinase, 120 min; series mostly up to 10 µM; activity change, negative = inhibition: at the top concentration.
Mitogen-activated protein kinase 3 (Homo sapiens), sequence (P27361 whole entry, looked up): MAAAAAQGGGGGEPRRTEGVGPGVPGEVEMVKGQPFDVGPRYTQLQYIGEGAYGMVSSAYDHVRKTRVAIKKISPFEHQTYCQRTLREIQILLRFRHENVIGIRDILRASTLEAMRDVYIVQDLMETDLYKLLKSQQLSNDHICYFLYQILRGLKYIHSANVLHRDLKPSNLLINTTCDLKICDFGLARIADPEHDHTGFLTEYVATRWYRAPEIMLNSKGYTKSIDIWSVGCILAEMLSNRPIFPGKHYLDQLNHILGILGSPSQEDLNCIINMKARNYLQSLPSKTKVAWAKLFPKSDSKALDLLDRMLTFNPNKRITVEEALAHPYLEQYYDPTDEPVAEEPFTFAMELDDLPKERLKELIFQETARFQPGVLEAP

Activity change, negative = inhibition, inactive:
COc1ccc(-c2[nH]ncc2-c2ccc3c(c2)OCCO3)c(O)c1 1.76%
O=C(COc1ccccc1)Nc1cccc(-c2cn3cccnc3n2)c1 -13.8%
COc1cccc(Nc2ncnc3ccccc23)c1 4.09%
c1cncc(-c2nc(NCc3ccco3)c3ccccc3n2)c1 -18.8%
CCCNc1ncnc2ccc(-c3ccc4c(c3)OCO4)cc12 1.11%
Cc1cc(NCCCn2ccnc2)n2ncc(-c3ccc(Cl)cc3)c2n1 19.3%
CC(=O)Nc1ccc(Nc2cc(C)nc3c(-c4ccccc4)cnn23)cc1 -6.73%
O=C(Nc1nc(-c2ccncc2)cs1)c1ccco1 -15.8%
COc1cccc(Nc2ncnc3sc(C)cc23)c1 -2.65%
c1cncc(CNc2cc(-c3ccc4c(c3)OCO4)ncn2)c1 15.9%
Cc1noc(NS(=O)(=O)c2ccc(NC(=O)c3oc4ccc(Cl)cc4c3C)cc2)c1C -10.1%
Fc1cccc(Nc2nc(-c3ccncc3)nc3ccccc23)c1 10.8%
CSCC(=O)Nc1nc(-c2ccc3c(c2)OCCO3)cs1 -19.7%
Cc1noc(NS(=O)(=O)c2ccc(NC(=O)c3oc4ccc(F)cc4c3C)cc2)c1C 9.38%
Cc1ccnc(NC(=O)c2cccc(S(=O)(=O)N3CCN(c4ccccc4)CC3)c2)c1 5.59%
NC(=O)c1c(NC(=O)c2ccc(N3C(=O)CCC3=O)cc2)sc2c1CCCC2 -13%
Brc1cc(Br)cc(CNc2nccc(-c3ccc4c(c3)OCO4)n2)c1 9.15%
O=C(Nc1nc2ccc(Cl)cc2s1)C1CCCO1 (stereo not drawn) -21.8%
Clc1ccc(CNc2nccc(-c3ccc4c(c3)OCO4)n2)cc1Cl 33.6%
Cc1nc(NC(=O)c2ccccc2)sc1-c1csc(N)n1 -10%
COc1ccc(-c2nccc(NCc3ccc(C)cc3)n2)cc1 -1%
O=C(Nc1nc2c(s1)CCCC2)c1ccc(N2C(=O)CCC2=O)cc1 13%
CCOC(=O)c1ccc2ncc(C(=O)OCC)c(Nc3ccc(N4CCOCC4)cc3)c2c1 -13.7%
COc1ccc(C(=O)c2sc(Nc3ccccc3F)nc2N)cc1 -20.3%
Cc1c(-c2ccnc(NCc3ccc(Cl)cc3)n2)sc(=O)n1C 18.4%
Cc1ccc(CNc2ncnc3ccc(-c4ccc5c(c4)OCO5)cc23)o1 12.1%
Clc1ccc(CNc2cc(-c3ccc4c(c3)OCO4)ncn2)cc1 -1.91%
COc1cccc(-c2sc3ccccc3c2-c2ccc(OCCN3CCCC3)cc2)c1 21.3%
CCN(Cc1cccs1)c1ncnc2ccc(-c3ccc4c(c3)OCO4)cc12 13.5%
CN(C)S(=O)(=O)c1ccc(Cl)c(C(=O)Nc2cccc3ncccc23)c1 4.43%
COc1ccc2c(Cl)c(C(=O)NCc3ccco3)sc2c1 13.3%
COc1cccc(NC(=O)c2sc(NC(=O)c3ccncc3)nc2C)c1 -10.8%

outcome, inactive:
CCOC(=O)c1ccc(-c2ccc3ncnc(NCc4ccc(C)o4)c3c2)o1
